# Screens as filed in PubChem BioAssay.
# CHRM4 antagonist: CHRM4 antagonism in calcium assay; actives 0.73% (n = 360,000); CHO-hM4 cells, ACh EC80, Fluo-8 calcium fluorescence; inhibition, % at 3 µM; AID 624125;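 active means inhibition above its plate's cutoff, the mean inhibition of sample wells plus 3 SD, cut at about 27% in these data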;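 further: 0% = acetylcholine EC80 with DMSO and 100% = DMSO without agonist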
# Target sequence (P08173 whole entry, looked up): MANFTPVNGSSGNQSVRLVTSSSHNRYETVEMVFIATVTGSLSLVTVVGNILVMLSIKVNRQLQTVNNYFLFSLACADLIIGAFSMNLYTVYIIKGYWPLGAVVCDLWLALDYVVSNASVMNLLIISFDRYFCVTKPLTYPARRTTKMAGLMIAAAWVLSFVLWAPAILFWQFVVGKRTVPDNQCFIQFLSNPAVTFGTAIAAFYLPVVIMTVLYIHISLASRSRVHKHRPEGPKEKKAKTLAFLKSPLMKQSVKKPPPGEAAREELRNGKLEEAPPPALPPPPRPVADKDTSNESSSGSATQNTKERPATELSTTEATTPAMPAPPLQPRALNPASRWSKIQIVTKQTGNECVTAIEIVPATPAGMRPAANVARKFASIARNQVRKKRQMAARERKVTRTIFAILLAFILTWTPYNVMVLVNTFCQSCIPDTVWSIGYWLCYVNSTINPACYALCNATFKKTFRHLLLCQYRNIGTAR
# M1 ag parental: M1 agonist counterscreen hit in parental CHO-K1 cells | Fluo-8 calcium fluorescence; scaled to maximal ATP response, vehicle zero | activation, % at 3 µM | actives 0.48% (n = 360,000); in the data active means activation above about 15%;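 further: untransfected CHO-K1 host cells lacking M1 receptor as counterscreen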
# CHRM4 agonist: CHRM4 agonism in calcium assay; P08173; CHO-K1 hM4/Gqi5, Fluo-8 calcium fluorescence; vehicle 0%, full acetylcholine response 100%; activation, % at 3 µM; actives 0.14% (n = 360,000); AID 624127;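 active means activation above the run mean over all test wells plus 3 SD, cut at about 32% in these data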;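 further: peak over basal fluorescence ratio per well then scaled between controls; 0% = DMSO wells and 100% = acetylcholine at EC100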
# M4 PAM: potentiates acetylcholine response at human M4 receptor | CHO-K1 hM4/Gqi5, Fluo-8 calcium fluorescence, ACh EC20; 0% = ACh EC20, 100% = maximal ACh | activation, % at 3 µM | actives 0.4% (n = 360,000) | AID 624126;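 active means activation above its plate's cutoff, the mean activation of sample wells plus 3 SD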
# CHO-K1 Ca antag: counter-screen for M1 antagonists: effect in parental CHO-K1 cells; ATP-induced calcium, Fluo-8 fluorescence; inhibition, % at 3 µM; actives 0.6% (n = 360,000); AID 602250;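 active means inhibition above a per-plate cutoff, the plate's mean sample inhibition plus 3 SD, cut at about 24% in these data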;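 further: 0% = DMSO plus EC80 ATP and 100% = DMSO alone without ATP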
# M1 PAM parental: nonselective activator or artifact in parental CHO-K1 calcium assay. ATP EC20, Fluo-8 calcium fluorescence; 0% at ATP EC20, 100% at ATP max. activation, % at 3 µM. actives 0.02% (n = 360,000). AID 602247;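 active means activation above the run cutoff, the mean activation of all test compounds plus 3 SD, cut at about 40% in these data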;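 further: peak over basal fluorescence ratio in a 140 s read after ATP addition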
# An asterisk follows results filed as active. An excerpt weighted towards active compounds, which were near 2% of everything screened.
SMILES,CHRM4 antagonist,M1 ag parental,CHRM4 agonist,M4 PAM,CHO-K1 Ca antag,M1 PAM parental
C[C@H]1CN([C@@H](C)CO)C(=O)Cc2cc(NC(=O)CCC(F)(F)F)ccc2O[C@H]1CN(C)S(=O)(=O)c1ccc(F)cc1,63*,0,-1,-17,-13,11
CC(c1ccccc1)n1c(-c2cccs2)nc2c(c(=O)c3ccccc3n2C)c1=O (centres undefined),2,1,1,-1,-10,25
C[C@H]1CN([C@@H](C)CO)C(=O)CCCn2nncc2CO[C@@H]1CN(C)S(=O)(=O)c1ccccc1,-9,-1,1,2,7,2
Cc1noc(C)c1NC(=O)N(C)C[C@H]1OCCCC[C@@H](C)Oc2ccc(NC(=O)Nc3ccc(F)cc3)cc2C(=O)N([C@@H](C)CO)C[C@H]1C,1,0,1,-3,3,7
C#CCNC(=O)C[C@@H]1C[C@@]2(C(=O)OCC)CCC=C2N(Cc2ccco2)C1=O,-10,0,1,28*,-2,-11
Cc1cc(F)ccc1C(O)c1ncc(-c2ccccc2C(F)(F)F)[nH]1 (centres undefined),0,2,2,-2,-13,14
CCCCOC(=O)C1=C(C)NC(=O)NC1c1ccccc1 (centres undefined),-12,1,2,5,5,3
Cc1ccc(S(=O)(=O)NC(=O)C2(C)CCN2C(=O)C2CCCCC2)nc1 (centres undefined),-5,-1,0,14,28*,-6
Cc1sc2ncn(CC(=O)N3CCC(C(N)=O)CC3)c(=O)c2c1S(=O)(=O)N1CC(C)CC(C)C1 (centres undefined),-18,0,3,15*,3,-21
O=C(Nc1ccccc1C(=O)N/N=C/c1ccco1)c1ccc(F)cc1,21,0,1,36*,-8,27
O=C(COC(=O)/C=C/c1ccccc1)Nc1ccc2c(c1)OCCO2,-19,0,0,27*,-20,6
CC(C)c1c(C(=O)N/N=C/c2cccc(OCc3ccc(F)cc3)c2)nnn1-c1nonc1N,11,0,0,1,-5,-8
COc1ccc(NC(=O)/C(=C\c2ccc(OS(=O)(=O)c3ccc(C)cc3)cc2)NC(=O)c2ccccc2)cc1,24,2,4,-3,4,16
Cc1sc2ncnc(N3CCC(C(=O)Nc4ccc(S(N)(=O)=O)cc4)CC3)c2c1C,67*,1,79*,18,-11,0
CC1CN(C(=O)c2ccc(NS(=O)(=O)c3ccc(F)c(F)c3)cc2)CC(C)O1 (centres undefined),-13,1,2,3,-8,9
NC(=O)CSc1nnc(-c2ccncc2)o1,-4,0,1,-5,-2,22
Cc1nc2ccccc2c(=O)n1NC(=O)C1CCC(C(C)(C)C)CC1 (centres undefined),14,1,1,1,-11,13
CC(=O)C[C@H](O)CC(=O)[C@H]1OC(=O)CC/C=C\Cc2ccccc21,-3,0,2,25*,-6,-3
CCc1nc2c(OCCC3CCCCC3)cccn2c1N(C)C(=O)c1ccc(C)cc1,-5,0,0,-8,-9,12
O=c1c2cc(C(F)(F)F)ccc2sn1-c1ccccc1,4,5,9,-4,-3,11
CC1(C(=O)OCC(=O)NCCNC(=O)COC(=O)C2(C)CC2(Cl)Cl)CC1(Cl)Cl (centres undefined),-1,2,7,-7,18,12
CCN(CC)c1nc(C=Cc2ccc(N(C)C)cc2)c2nccnc2n1,41*,45*,29,-10,44*,-3
CCN1C(=O)[C@H]2[C@@H](c3ccc(-c4ccc(C(C)=O)cc4)cc3)N[C@@](Cc3ccccc3)(C(=O)OC)[C@H]2C1=O,-11,0,2,24*,-4,3
COc1ccc(OCc2nn3c(-c4ccco4)nnc3s2)cc1,-10,1,4,-1,15,-8
Cc1ccc(S(=O)(=O)N(C)CC(=O)NNC(=O)Cc2ccccc2F)cc1,-1,0,0,3,-21,13
Cc1cc(C)c(NC(=O)CN(C)C(=O)C2CC(=O)N(c3cccc4ccccc34)C2)c(C)c1 (centres undefined),7,0,2,9,0,7
CC(C)(O)C#Cc1ccc(CN2CCN(C3CCCCC3)C(CCO)C2)s1 (centres undefined),27*,0,0,-22,-12,17
O=C(CN1CCOCC1)Nc1nc2cc([N+](=O)[O-])ccc2s1,-12,1,4,27*,-11,22
